Only some compounds are listed: those with a hit (about 4.7% of all), similar ones and a draw of the others.
HTT-AS promoter = Primary qHTS for Identification of Small Molecule Activators of Huntingtin-Antisense Promoter Activity; HEK293 HTT-AS promoter firefly luciferase reporter, 24 h; response scale: percent change from vehicle, -100% = no light; Potency, µM (titrated, usually from 57.5 µM), without a hit: at the highest dose activity change, positive = activation, most hits filed as activators; actives 0.24% (n = 48,000); note: potency is the fitted concentration of half-maximal effect; nearly all actives have a fitted effect of over 55% in size
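HEK293 cells carrying firefly luciferase reporters were seeded at 2,500 per well in Opti-MEM and cultured for 24 h. They were then treated with compounds at up to 57.5 uM final for 24 h at 37 degrees C before Dual-Glo luminescence readout.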
HTT promoter inh = Primary qHTS for Identification of Small Molecule Inhibitors of Huntingtin Promoter Activity | HEK293 HTT promoter firefly luciferase reporter, 24 h | Potency, µM (series often up to 57.5 µM), for the others: top-dose activity change, negative = inhibition, most hits filed as inhibitors | actives 0.93% (n = 48,000); note: potency is the fitted concentration of half-maximal effect; nearly all actives have a fitted effect of over 50% in size
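Luminescence was read after Dual-Glo reagent and a 10 min room-temperature incubation. Values were normalized to vehicle (0% activity) and zero RLU (-100% activity). Reporter HEK293 cells had been exposed to compounds (up to 57.5 uM final) for 24 h.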
FH mod = Identification of activators of human fumarate hydratase by quantitative high-throughput screening; FH coupled MDH/diaphorase resazurin fluorescence, 15 min; Potency, µM (top dose mostly 79.9 µM), for the others: top-dose activity change, negative = inhibition, hits mostly inhibitors; actives 0.22% (n = 54,000); note: potency is the fitted concentration of half-maximal effect; % is set by controls: 0 for no effect and ±100 for the full control effect; the screen sought activators but most active calls are inhibition curves; nearly all actives have a fitted effect of over 45% in size
NTMT1 inh = Primary qHTS for Inhibitors of N-terminal methyltransferase 1 (NTMT1): MTaseGlo Assay; NTMT1 MTase-Glo SAH luminescence, purified enzyme; Potency, µM (top dose mostly 114 µM), for inactives: at the highest dose activity change, negative = inhibition, hits mostly inhibitors; actives 2.5% (n = 59,000);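 note: potency is the fitted concentration of half-maximal effect; plate controls were DMSO vehicle for no effect and no enzyme for full effect; nearly all actives have a fitted effect of over 65% in size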
Target sequence (Q9BV86 whole entry, looked up): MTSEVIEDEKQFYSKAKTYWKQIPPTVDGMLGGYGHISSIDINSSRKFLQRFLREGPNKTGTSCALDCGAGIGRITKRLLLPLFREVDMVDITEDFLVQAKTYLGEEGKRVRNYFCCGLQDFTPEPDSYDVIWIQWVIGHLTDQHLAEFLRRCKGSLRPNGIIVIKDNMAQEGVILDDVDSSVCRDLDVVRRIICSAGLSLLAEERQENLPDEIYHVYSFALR
DRV1 agonist = qHTS for Agonists of Human Resolvin D1 Receptor DRV1. Probable G-protein coupled receptor 32 (Homo sapiens), O75388. CHO-K1 GPR32 beta-arrestin PathHunter luminescence, 90 min; zero percent set by DMSO-only wells. activation, % at 76.9 µM. actives 2.5% (n = 48,000);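 active = activation of at least 60% and not above a set upper limit, about 1 call in 100 departs from these limits; inconclusive = activation of 40% to 60%, or above that upper limit; inactive = activation under 40%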; note: 0% is about no effect
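Engineered CHO-K1 line co-expressing GPR32-ProLink and EA-beta-arrestin. Compound treatment lasted 90 min at 37 °C. Luminescence was recorded after 1 h with substrate at ambient temperature, relative to DMSO basal wells.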
DYRK1A inh-1 = Assay for Inhibitors of Dual-Specificity Tyrosine-(Y)-Phosphorylation Regulated Kinase 1A (Kinase-Glo assay). shares compounds with NTMT1 inh. recombinant DYRK1A, Kinase-Glo ATP depletion luminescence. Potency, µM (doses to about 76.9 µM), inactives show top-dose activity change, negative = inhibition, most hits filed as inhibitors. actives 80% (n = 100). AID 2705, 2010
CLK4 inh-1 = Confirmation Assay for Inhibitors of CDC-like Kinase 4 (Kinase-Glo Assay): SAR round 2. shares compounds with NTMT1 inh. recombinant Clk4, Kinase-Glo ATP luminescence, 4.5 h. Potency, µM (highest dose often 76.9 µM), for the others: at the highest dose activity, negative = inhibition, most hits filed as inhibitors. actives 90% (n = 90)
Target sequence (Q9HAZ1 whole entry, looked up): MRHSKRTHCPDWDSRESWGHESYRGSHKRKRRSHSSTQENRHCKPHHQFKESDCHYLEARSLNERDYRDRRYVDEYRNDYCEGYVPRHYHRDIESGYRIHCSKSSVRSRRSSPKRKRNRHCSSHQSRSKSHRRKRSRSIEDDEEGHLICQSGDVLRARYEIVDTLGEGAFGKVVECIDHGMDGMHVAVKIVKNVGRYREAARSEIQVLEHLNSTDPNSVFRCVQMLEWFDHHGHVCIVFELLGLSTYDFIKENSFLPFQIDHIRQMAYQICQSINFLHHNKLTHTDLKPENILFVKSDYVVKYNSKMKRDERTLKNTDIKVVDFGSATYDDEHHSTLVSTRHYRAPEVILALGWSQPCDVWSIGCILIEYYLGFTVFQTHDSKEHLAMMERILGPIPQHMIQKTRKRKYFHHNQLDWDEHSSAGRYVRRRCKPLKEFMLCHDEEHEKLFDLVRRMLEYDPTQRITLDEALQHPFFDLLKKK
CLK4 inh-2 = Kinase Inhibition Study on Inhibitors of CDC-like Kinase 4 (Reaction Biology data): SAR round 2; Potency, µM, most hits filed as inhibitors; Reaction Biology kinase assay, 10 uM ATP; shares compounds with NTMT1 inh; actives 100% (n = 65); calls by dose curve
DYRK1A inh-2 = Kinase Inhibition Study on Inhibitors of Dyrk1a (Reaction Biology data) | actives 90% (n = 65) | shares compounds with NTMT1 inh | AID 504424, 2011 | Potency, µM, hits mostly inhibitors | Reaction Biology kinase assay, 10 uM ATP;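 active = compounds that showed inhibition of Dyrk1a and received a fitted potency; inactive = compounds that showed no inhibition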
CLK2 RBC = Kinase Inhibition Study on Inhibitors of CDC-like Kinase 2 (Reaction Biology data); shares compounds with NTMT1 inh; Reaction Biology kinase assay, 10 uM ATP; Potency, µM, usual class: inhibitors; actives 90% (n = 65); AID 504427, 2011;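 active = compound that inhibits Clk2 kinase in the dose series, with an IC50 potency reported; inactive = no inhibition seen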
CLK3 RBC = Kinase Inhibition Study on Inhibitors of CDC-like Kinase 3 (Reaction Biology data); shares compounds with NTMT1 inh; recombinant CLK3 kinase assay, 10 uM ATP; Potency, µM, hits mostly inhibitors; actives 40% (n = 65); AID 504428, 2011;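 active = compounds that inhibited Clk3 enough in the ten-dose series to give a half-maximal potency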
DYRK1B inh = Kinase Inhibition Study on Inhibitors of Dyrk1b (Reaction Biology data). Potency, µM, actives largely listed as inhibitors. shares compounds with NTMT1 inh. actives 80% (n = 65). Recombinant Dyrk1b kinase assay, 10 uM ATP;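 active = compounds whose dose response shows an inhibitor phenotype against the kinase Dyrk1b; inactive = compounds showing no inhibitor phenotype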
CLK1 inh = Kinase Inhibition Study on Inhibitors of CDC-like Kinase 1 (Reaction Biology data). shares compounds with NTMT1 inh. recombinant Clk1 kinase assay, 10 uM ATP. Potency, µM, actives largely listed as inhibitors. actives 90% (n = 65);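 active = compounds that block the splicing kinase Clk1 enough to give a fitted half-inhibition concentration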
USP2a K63 = Confirmation Assay for Inhibitors of Ubiquitin-specific Protease USP2a Using CHOP2 as the Reporter: K633; shares compounds with NTMT1 inh; USP2 cleavage of DiUb K63-3IQF, fluorescence kinetic; Potency, µM (series often up to 57.5 µM), inactives show at the highest dose activity change, negative = inhibition, usual class: inhibitors; actives 80% (n = 30)
Casp6 inh = qHTS for Inhibitors of Ubiquitin-specific Protease USP2a Using CHOP2 as the Reporter: Caspase 6 Assay. activity change, negative = inhibition, % at 46.1 µM. 30 tested, under 10 active. shares compounds with NTMT1 inh. AID 652277, 2013. Caspase 6 enzyme, Caspase-Glo 6 luminescence
NNMT counter = Counterscreen qHTS for Inhibitors of N-terminal methyltransferase 1 (NTMT1): NNMT MTaseGlo assay | actives 10% (n = 120) | NNMT MTase-Glo luminescence, SAH detection | Potency, µM (highest dose often 57.1 µM), inactives show at the highest dose activity, negative = inhibition, most hits filed as inhibitors | shares compounds with NTMT1 inh
* = called active by the depositor; i = inactive; u = inconclusive; x = no result given; [ ] = dose if it differs, or a comment. Unless noted, calls come from the whole dose curve; as a rule, active = well fitted curve in the direction sought with a large enough effect; inconclusive = small, poorly fitted or top-dose-only effect, or another doubt; inactive = no such curve, though single readings can be large; an effect the other way counts as inactive or inconclusive.

SMILES	HTT-AS promoter	HTT promoter inh	FH mod	NTMT1 inh	DRV1 agonist	others
Nc1[nH]nc2nnc(-c3c(-c4ccccc4)nn4ccccc34)cc12	-18.4%	-2.6%	2.0%	8.91µM*	x	NNMT counter=11.2µM*
Clc1ccccc1-c1ccc2ncnc(NCc3ccc4c(c3)OCO4)c2c1	x	x	x	3.4%	x
CNc1ncc(-c2cccc3ccccc23)o1	x	x	x	-10.5%	x
COc1ccc(Br)cc1CNC(=O)C(C)n1nc(C)n2c(cc3occc32)c1=O (centres undefined)	-17.3%	-23.0%	-21.3%	u	-10.0
c1nc(NCC2CCCCC2)c2cc(-c3ccc4c(c3)OCO4)ccc2n1	x	x	x	u	x	CLK4 inh-1=0.0733µM*;CLK4 inh-2=0.147*;DYRK1A inh-2=0.186µM*;CLK2 RBC=0.86µM*;CLK3 RBC=5.3µM*;DYRK1B inh=1.07µM*;CLK1 inh=0.507µM*
COc1cccc(NS(=O)(=O)c2ccc3[nH]cc(C(=O)NCCc4ccccc4)c(=O)c3c2)c1	-14.1%	u	-1.6%	-5.5%	11.6
O=C(Nc1cccc(C(F)(F)F)c1)c1cnn(-c2cccc(F)c2)c1C1CCNCC1	-12.6%	-3.3%	u	-26.3%	-8.4
Cc1cc(F)ccc1S(=O)(=O)Nc1cnccc1C(=O)Nc1nc(-c2ccccc2)cs1	x	x	x	18.0%	x	USP2a K63=1.93µM*;Casp6 inh=2.7
Cc1ccc(CNc2ncnc3ccc(-c4ccoc4)cc23)o1	x	x	x	-5.5%	x	DYRK1A inh-1=6.54µM*
COc1ccc2nc(-c3cc(OC)c(OC)c(OC)c3)cc(C(=O)NCC(=O)Nc3ccc(C(C)=O)cc3)c2c1	x	x	-15.2%	4.6%[57.5 µM]	x	NNMT counter=u
Cc1nc(CNc2ncnc3ccc(-c4ccoc4C)cc23)cs1	x	x	x	-2.7%	x	DYRK1A inh-1=7.33µM*
C[C@H]1CC[C@@]2(OC1)O[C@H]1CC3C4CC[C@H]5C[C@@H](O[C@@H]6O[C@H](CO)[C@H](O[C@@H]7O[C@H](CO)[C@@H](O)[C@H](O[C@@H]8OC[C@@H](O)[C@H](O)[C@H]8O)[C@H]7O[C@@H]7O[C@H](CO)[C@@H](O)[C@H](O)[C@H]7O)[C@H](O)[C@H]6O)[C@H](O)C[C@]5(C)C4=CC(=O)[C@]3(C)[C@H]1[C@@H]2C (some centres undefined)	x	x	4.2%[20.6 µM]	0.9%[12.6 µM]	x
NCCNc1ncnc2ccc(-c3ccc4c(c3)OCO4)cc12	x	x	x	x	x	DYRK1A inh-1=0.184µM*;CLK4 inh-2=8.44*;DYRK1A inh-2=5.47µM*;CLK2 RBC=6.42µM*;CLK3 RBC=15µM*;DYRK1B inh=i;CLK1 inh=5.56µM*
CN(CCc1ccco1)c1ncnc2ccc(-c3ccc4c(c3)OCO4)cc12	x	x	x	u	x	CLK4 inh-1=0.0923µM*
O=C(CSc1nc2c([nH]c3ccccc32)c(=O)n1-c1ccc(F)cc1)NCc1ccc(F)cc1	-35.8%	u	-2.8%	-0.8%	-13.2
Cc1ccccc1NS(=O)(=O)c1ccc2[nH]cc(C(=O)N3CCCCC3)c(=O)c2c1	-12.7%	-11.8%	3.4%	-5.5%	-2.2
COC(=O)Nc1ccc(-c2nc(N3CCOCC3)c3cnn(C4CCN(Cc5cccnc5)CC4)c3n2)cc1	-29.1%	u	-11.0%	u	x
CNC(=O)c1ccccc1Nc1cc(Nc2ccc(N3CCOCC3)cc2OC)ncc1C(F)(F)F	x	x	-10.4%	-1.4%[57.5 µM]	x	NNMT counter=u
COc1cc(CCC2=NN=C(NC(=O)c3ccc(N4C[C@@H](C)N[C@@H](C)C4)cc3)C2)cc(OC)c1	x	x	6.6%	-25.5%[57.5 µM]	x

High-throughput results (PubChem)
